From PubChem BioAssay
This is a sample that favours compounds with a hit; in the whole collection about 1.9% have one here.
eIF4E 4G PPI – eIF4E/eIF4G interaction inhibition in translation initiation. hit rate 0.37% among 220,000. AID 782. TR-FRET eIF4E-eIF4GI(517-606) binding, 2 h. P63073+Q04637. inhibition, % at 21.7 µM;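 active means inhibition above about 30%, limit read from the data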;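 further: 0% = full FRET control wells and 100% = background wells lacking eIF4GI fragment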
eIF4H FP inh – inhibitors of RNA binding by human eIF4H; hit rate 0.94% among 290,000; eIF4H fluorescence polarization binding assay; inhibition, % at 35 µM;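 further: calls also rest on retests at 20 µM and on dose response follow-up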
PABP polyA inh – blocks human PABP binding to poly(A) RNA. P11940. fluorescence polarization. calls only at 35 µM. hit rate 1% among 290,000. AID 2014;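 further: calls also rest on retests at 20 µM and on dose response follow-up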
14-3-3 Bad inh – disrupts binding of bovine 14-3-3 zeta to phospho-Bad peptide | hit rate 0.71% among 220,000 | AID 781 | TR-FRET 14-3-3zeta/Dy647-pBad peptide displacement, 1 h | inhibition, % at 21.7 µM | P63103;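 active means inhibition above about 70%, limit read from the data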;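 further: 0% = full 14-3-3 plus peptide FRET controls and 100% = background without 14-3-3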
Target sequence (P63103 whole entry, looked up): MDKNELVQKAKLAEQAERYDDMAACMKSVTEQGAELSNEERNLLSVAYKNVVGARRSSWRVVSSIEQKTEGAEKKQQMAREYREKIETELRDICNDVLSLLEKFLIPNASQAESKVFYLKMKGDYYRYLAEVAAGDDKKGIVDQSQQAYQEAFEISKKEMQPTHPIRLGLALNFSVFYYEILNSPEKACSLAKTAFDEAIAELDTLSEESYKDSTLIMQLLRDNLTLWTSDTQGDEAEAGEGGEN
MLLE-PAM2 inh – blocks PAM2 peptide binding to the PABP1 MLLE domain. P11940. GST-MLLE / FITC-PAM2 fluorescence polarization. inhibition, % at 20 µM. hit rate 0.36% among 360,000; in the data active means inhibition above about 35%, passing the limit was not always enough;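 further: plate controls were DMSO wells with GST-MLLE for no effect and wells lacking GST-MLLE protein for full effect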
An asterisk follows results filed as active; i = inactive; ? = inconclusive; . = no result shown; + = active, no number; [ ] = dose if it differs, or a comment. Unless noted, how the calls were made is not given here.

SMILES	eIF4E 4G PPI	eIF4H FP inh	PABP polyA inh	14-3-3 Bad inh	MLLE-PAM2 inh
O=c1[nH]nnc2c1ncn2C1OC(CO)C(O)C1O (centres undefined)	.	.	.	.	-4
CS(=O)(=O)N1CCN(Cc2ccc(C(F)(F)F)cc2)CC1	2	-8	i	81*	-4
CC1=NN(c2ccc(Cl)cc2)C(=O)C1	-1	7	i	-6	13
Oc1ccc2ccccc2c1/C=N/n1cnnc1	4	-1	i	1	-10
CC1CN(C2=Nc3cccc4cccc2c34)CC(C)O1 (centres undefined)	4	66	+	8	29
O=C(c1ccc(CNS(=O)(=O)c2ccc(F)cc2)cc1)N1CCCCCC1	.	.	.	.	20
Cc1cc(C)c(C)c(C(=O)CSc2nnc(-c3ccc4[nH]c(C)c(C)c4c3)o2)c1C	5	0	i	73*	-139
NCC(O)CN(c1ccccc1)c1ccccc1 (centres undefined)	5	5	i	-12	-1
CCOC(=O)N1CCN(Cc2c(O)ccc3ccccc23)CC1	4	-2	i	-7	40*
COc1ccc(C(=O)OCC[N+]2(C)CCOCC2)cc1	31*	4	i	41	-131
CCN1C(=O)[C@H]2[C@@H](c3ccc(OC)cc3)N3C(=O)CN(CCOC)C(=O)[C@@]3(Cc3ccccc3)[C@H]2C1=O	.	7	i	.	-10
COC(=O)c1ccc(C#Cc2ccccc2)o1	5	-2	i	-2	2
O=C(N/N=C/c1ccc[nH]1)c1cc2ccccc2cc1O	.	76*	i	.	-15
COC(=O)c1cc(NC(=S)Nc2cc(Cl)cc(Cl)c2)cc(C(=O)OC)c1	3	-1	i	-5	36*
O=C(CSc1nc2ccccc2n1CCc1ccccc1)c1ccc(O)c(O)c1	62*	90*	+	94*	-99
Cc1cc(C)c(Nc2cc(S(=O)(=O)O)c(N)c3c2C(=O)c2ccccc2C3=O)c(C)c1	56*[fluorescence artefact?]	92	+	73*[fluorescence artefact?]	15
Cc1cc(NC(=O)CS(=O)c2cn(Cc3cccc(Cl)c3)c3ccccc23)no1 (centres undefined)	.	.	.	.	15
CCOC(=O)c1c(NC(=O)Cn2c(C)nc3ccccc32)sc2c1CCC2	-7	-4	i	-5	16
Cc1ccccc1OCCCN1CCCC1	-1	1	i	76*	8
Cc1ccc(NS(=O)(=O)c2cccc3nsnc23)cc1	3	-4	i	-3	6
CCOC(=O)N(C)C[C@H]1OCc2cnnn2CCCC(=O)N([C@@H](C)CO)C[C@H]1C	.	.	.	.	-5
COc1ccc(/C=C(\C#N)C(=O)Nc2cccc3ncccc23)cc1OC	-3	4	i	-1	-23
CC(C)(C)c1ccc(/C([O-])=C(/C(=S)NCc2ccco2)[n+]2ccccc2)cc1	-17	32*	+	-17	.
Cc1ccc(/C=C/C(O)=C2/C(=O)N(C)C3(C)CC2c2ccccc2O3)cc1 (centres undefined)	97*	-5	i	-11	-1
CN1c2ccccc2C(O)=C(C(=O)Nc2ccccc2)S1(=O)=O	2	20	i	22	14
SMILES	eIF4E 4G PPI	eIF4H FP inh	PABP polyA inh	14-3-3 Bad inh	MLLE-PAM2 inh
CC(C)(CO)NC(=O)c1ccc2nc(Cc3cccc(Cl)c3)oc2c1	.	-4	i	.	4
O=C1Cc2cc(S(=O)(=O)N3CCN(c4ccc(O)cc4)CC3)ccc2N1	.	.	.	.	8
CC(C)C(=O)N1CCN(c2ccccc2NC(=O)c2ccc3c(c2)OCCO3)CC1	.	.	.	.	17
C[n+]1ccccc1/C=C/c1ccc2ncccc2c1	.	10	+	.	-101
CCCN(CC(=O)Nc1ccccc1OC)C(=O)c1cc(-c2ccccc2)nn1-c1ccccc1	.	.	.	.	-23
CCc1cc(=O)oc2cc3occ(C)c3cc12	19	39	i	4	2
COc1ccc(C(C(=O)NC2CCCC2)N(Cc2cccnc2)C(=O)Cc2cccs2)c(OC)c1 (centres undefined)	.	0	i	.	-8
C=CCn1c(-c2ccoc2)n[nH]c1=S	65*	2	i	-14	-12
CN1C2C=C3C(C#N)=C(N)C(C#N)(C#N)[C@@H](c4ccsc4)[C@@H]3C1CC2 (some centres undefined)	-2	66*	+	-22	.
Cc1ccc(NC2c3ncccc3C(=O)N2c2ccccc2C)cc1C (centres undefined)	91*[fluorescence artefact?]	-14	i	94*	-1
CCC(CC)Nc1ccc(C(CC(N)=O)NC(=O)Cc2cccc3ccccc23)cc1[N+](=O)[O-] (centres undefined)	.	78	+	.	-44
CC1(C)N=C(SCC(=O)Nc2ccccc2)C(c2ccc(Cl)cc2)=N1	3	-4	i	-1	44*
CC1CC(C)CN(C(=O)Cn2cc(C=O)c3ccccc32)C1 (centres undefined)	-2	0	i	83*	-5
Cc1cccc(-n2cnc(C(=O)NC3CCCCCC3)c2)n1	30*	-5	i	4	1
CC1(C(=O)O)CCCN1C(=O)c1cccc(OC(F)(F)F)c1 (centres undefined)	.	.	.	.	7
O=C(Nc1ccc(OC(F)(F)F)cc1)C1CCCN(S(=O)(=O)c2cccnc2)C1 (centres undefined)	2	-6	i	82*	12
C=CCn1c(-c2ccccc2)n[nH]c1=S	-5	4	i	10	-10
CCOC(=O)c1c(CN2CCCCC2)oc2ccc(O)cc12	3	3	i	-3	3
Cc1cc(C)c(S(=O)(=O)Nc2ccc(Cl)cn2)c(C)c1	.	0	i	.	20
Cc1cc(Br)ccc1NCc1ccccn1	7	0	i	76*	-10
Cc1ccc(C)n1-c1sc2c(c1C(=O)O)CCCC2	10	96	i	-10	16
Fc1cccc(CN2CCN(c3nc4nonc4nc3NC3CC3)CC2)c1	0	90*	+	-6	12
CCc1ccccc1N1CSC2=C(C#N)C(c3ccccc3F)CC(=O)N2C1 (centres undefined)	7	78*	+	3	-29
O=[N+]([O-])c1cccc(C=Nc2cccc3ccccc23)c1O	.	42	i	.	19
CCCc1cc(=O)[nH]c(SCc2ccc(F)cc2)n1	-4	-2	i	2	-4
SMILES	eIF4E 4G PPI	eIF4H FP inh	PABP polyA inh	14-3-3 Bad inh	MLLE-PAM2 inh
O=C(CSc1ncccn1)Nc1ccc2c(c1)CCC2	-6	0	i	1	-19
CCCCc1c(O)nc(SCC(=O)Nc2cccc3ccccc23)n(-c2ccccc2OC)c1=O	.	-3	i	.	41*
NC(=O)N1c2ccccc2C=Cc2ccccc21	-5	4	i	4	-18
FC(F)(F)c1ccccc1NC(=S)Nc1cccc2cnccc12	0	94*	+	-12	7
Oc1c(Cl)cc(Cl)c2cccnc12	2	19	i	-7	10
COc1ccc2[nH]c3c(=O)n(Cc4ccc(C(=O)NCC5CCCO5)cc4)c(=S)[nH]c3c2c1 (centres undefined)	18	61*	+	-2	-36
COc1cccc(/C=N/Nc2nc3ccccc3n3cnnc23)c1	-5	85*	+	-9	3
CC(C)c1ccc(/C=N/n2c(-c3ccccc3)n[nH]c2=S)cc1	.	8	i	.	-83
